Measured values as given in PubChem BioAssay AID1159580 (chemical genetic matrix, 2015).
Out of some 5,500 compounds screened, about 2,000 (36%) were called active. Another 18% or so got no clear call; they are omitted. Rule as the data show it: active = normalized growth mostly below about 0.91 (no sharp cut-off); inconclusive = no clear call, values can overlap the other calls; inactive = mostly above about 0.92. This is one part of the list.

Experiment: chemical genetic growth profiling, strain panel (AID 1159580);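 also: tested at 20 µM; growth read once vehicle control cultures reached saturation at 30 °C; 1 = growth at the plate median or of vehicle wells; lower values mean less growth of the strain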
Details: S. cerevisiae deletion strains, growth OD

Measured: normalized growth

NC1(C(=O)O)CCc2cc(C(=O)O)ccc21 (stereo not drawn)
inactive: locus YAL040C, strain CLN3, stronger effect = lower value 0.959 | locus YER002W, strain NOP16, stronger effect = lower value 0.997 | locus YGR078C, strain PAC10, stronger effect = lower value 1.01 | locus YNL128W, strain TEP1, stronger effect = lower value 0.997 | locus YNL175C, strain NOP13, stronger effect = lower value 0.988 | locus YNL197C, strain WHI3, stronger effect = lower value 0.998 | locus YNL224C, strain SQS1, stronger effect = lower value 1.01 | locus YOR083W, strain WHI5 (second series), stronger effect = lower value 0.993
